24 compounds from PubChem BioAssay (EPA / NIEHS) can be followed below.

Read-out in experiment [1]: Thrombomodulin, THBD (gene 7056)
Description: BSK_CASM3C_Thrombomodulin: BioMAP Diversity Plus: CASM3C Assay for Thrombomodulin Biomarker Activity (AID 2283051).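 Further: thrombomodulin protein level measured by ELISA 24 h after dosing.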 The note with it: primary human coronary artery smooth muscle cells; actives raise or lower the signal.

Read-out in experiment [2]: Tissue Factor, F3 (gene 2152)
Kind of experiment: BSK_CASM3C_TissueFactor: BioMAP Diversity Plus: CASM3C Assay for Tissue Factor Biomarker Activity (AID 2283052).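 Further: cell surface tissue factor protein level read by ELISA.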 The note with it: primary human coronary artery smooth muscle cells; actives raise or lower the signal.

Read-out in experiment [3]: Urokinase-type plasminogen activator receptor (uPAR), PLAUR (gene 5329)
Description: BSK_CASM3C_uPAR: BioMAP Diversity Plus: CASM3C Assay for Urokinase-type plasminogen activator receptor (uPAR) Biomarker Activity (AID 2283054).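 Further: cell-surface uPAR protein level quantified by ELISA.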 The note with it: primary human coronary artery smooth muscle cells; actives raise or lower the signal.

Read-out in experiment [4]: Vascular cell adhesion molecule 1 (VCAM1), VCAM1 (gene 7412)
Kind of experiment: BSK_CASM3C_VCAM1: BioMAP Diversity Plus: CASM3C Assay for Vascular cell adhesion molecule 1 (VCAM1) Biomarker Activity (AID 2283055).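 Further: VCAM-1 protein level quantified by ELISA on the cells.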 The note with it: primary human coronary artery smooth muscle cells; actives raise or lower the signal.

Read-out in experiment [5]: Collagen III, COL3A1 (gene 1281)
Kind of experiment: BSK_hDFCGF_CollagenIII: BioMAP Diversity Plus: hDFCGF Assay for Collagen III Biomarker Activity (AID 2283056). The conditions noted are these: primary human foreskin fibroblasts; actives raise or lower the signal. In a few lines:
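hDFCGF primary human dermal fibroblasts; 24 h chemical exposure; collagen III by ELISA; bidirectional curve fit vs DMSO baseline (gain or loss of signal).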

Read-out in experiment [6]: Epidermal growth factor receptor (EGFR), EGFR (gene 1956)
Kind of experiment: BSK_hDFCGF_EGFR: BioMAP Diversity Plus: hDFCGF Assay for Epidermal growth factor receptor (EGFR) Biomarker Activity (AID 2283057). The conditions noted are these: primary human foreskin fibroblasts; actives raise or lower the signal. In a few lines:
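Dosing human primary skin fibroblasts, then measuring surface EGFR by ELISA at 24 h, gives the endpoint; gains and losses relative to DMSO were fitted in both directions.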

Experiment [7] is described as follows: BSK_hDFCGF_Proliferation: Cell Proliferation Assessment in the BioMAP Diversity Plus: hDFCGF Assay (AID 2283059).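 Further: curves fitted for both rise and fall of signal versus DMSO baseline.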 The note with it: primary human foreskin fibroblasts. In a few lines:
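Steps: dose primary human dermal fibroblasts (foreskin); […] fix in 10% TCA; stain with 0.1% SRB; read 560 nm; fit gain or loss of signal against DMSO.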

Read-out in experiment [8]: Macrophage colony-stimulating factor (MCSF), CSF1 (gene 1435)
Kind of experiment: BSK_hDFCGF_MCSF: BioMAP Diversity Plus: hDFCGF Assay for Macrophage colony-stimulating factor (MCSF) Biomarker Activity (AID 2283060). The conditions noted are these: primary human foreskin fibroblasts; actives raise or lower the signal. In a few lines: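 ELISA read-out of M-CSF in human dermal foreskin fibroblast cultures, 24 h after chemical dosing; gain or loss of signal fitted bidirectionally relative to DMSO baseline.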

Read-out in experiment [9]: Interleukin-8 (IL8), CXCL8 (gene 3576)
Description: BSK_hDFCGF_IL8: BioMAP Diversity Plus: hDFCGF Assay for Interleukin-8 (IL8) Biomarker Activity (AID 2283058). The note with it: primary human foreskin fibroblasts; actives raise or lower the signal. A digest of the protocol:
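ELISA read-out of IL-8 from primary human foreskin fibroblast cultures taken 24 h after dosing; values are bidirectional fits relative to DMSO vehicle.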

Calls of active or inactive are those of the source. How the source made its calls: active means hit-call score of the fitted dose curve at least 0.9, where 1 is the maximum; inactive means score below 0.9.

As for `COc1cc(C=O)ccc1O`, the outcome in [1], in experiment [2], in experiment [3], in experiment [4], in experiment [5] and in experiment [6] was inactive. Besides, the outcome in experiment [7] and in [8] was inactive.

The AC50 is the concentration giving half of the maximal activity seen. In the case of `Cc1nc(-c2ccc3c(c2)CCN(CCC2CCC(NC(=O)/C=C/c4ccc(F)cc4)CC2)CC3)no1` (stereo unspecified), the result in experiment [1], in [2], in [3], in experiment [5], in experiment [6] and in [9] was inactive. The result in experiment [7] and in experiment [8] was inactive. Also, in [4], the AC50 is 6.35 µM (active).

On to `NCCO`, for which the AC50 in experiment [1] was 0.937 µM (active). For the same compound, the result in experiment [2], in experiment [3], in [4], in experiment [5], in experiment [6] and in experiment [7] was inactive. Moreover, the result in experiment [8] was inactive.

For the compound `CCCCCCCCCCCCCO`, the AC50 was 20.6 µM (active) in experiment [1]; 28.3 µM (active) in [4]; 12.9 µM (active) in experiment [5]; 8.61 µM (active) in experiment [7]; 13.7 µM (active) in experiment [8]. Moreover, the outcome in experiment [2], in [3] and in experiment [6] was inactive.

As for `COc1ccc(S(=O)(=O)N2C(=O)[C@@](c3ccccc3OC)(N3C[C@H](O)C[C@H]3C(=O)N(C)C)c3cc(Cl)ccc32)c(OC)c1`, the result in [1], in experiment [2], in experiment [3], in experiment [4], in experiment [5] and in experiment [6] was inactive. In addition, the outcome in experiment [9] and in experiment [8] was inactive. The AC50 in experiment [7] was 30.5 µM (active).

Regarding `CCCCCCCCCCCCCCCC`, the outcome in experiment [1], in experiment [2], in experiment [3], in experiment [4], in experiment [5] and in experiment [6] was inactive. Also, the result in [9], in experiment [7] and in experiment [8] was inactive.

For `c1cc(-c2ccncc2)ccn1`, the outcome in experiment [1], in [2], in experiment [3], in experiment [4], in experiment [5] and in experiment [6] was inactive. The result in experiment [7] and in experiment [8] was inactive.

Turning to `Cc1ccc(Cl)cc1`, the result in experiment [1], in [2], in experiment [3], in experiment [4], in experiment [5] and in experiment [6] was inactive. Besides, the outcome in experiment [9] and in [8] was inactive. Moreover, in experiment [7], the AC50 was 0.148 µM (active).

In the case of `COc1cc(-c2nc(NC(=O)c3cc4cc(C)cc(C)c4n3CC(=O)O)sc2CCC2CCCCC2)c(OC)cc1Cl`, the result in experiment [1], in [2] and in experiment [6] was inactive. In addition, the AC50 in [3] is 6.56 µM (active); in experiment [4], 10.2 µM (active); in experiment [5], 0.203 µM (active); in experiment [7], 0.128 µM (active); in experiment [8] it was 0.42 µM (active).

For the compound `CC1(C)NC(=O)NC1=O`, the result in experiment [1], in experiment [2], in [3], in experiment [4], in [5] and in experiment [6] was inactive. Besides, the result in experiment [7] and in experiment [8] was inactive.

Turning to `CCCCCCCCCCCC(=O)OC`, the result in experiment [1], in experiment [2], in [3], in [4], in experiment [5] and in experiment [6] was inactive. Further, the outcome in experiment [8] was inactive. Moreover, the AC50 in [7] is 28.9 µM (active).

For `Nc1nc(N)c2nc(CNc3ccc(C(=O)N[C@@H](CCC(=O)O)C(=O)O)cc3)cnc2n1`, the outcome in [1], in experiment [2], in experiment [3], in experiment [4], in experiment [5] and in experiment [6] was inactive. Further, the outcome in experiment [7] and in [8] was inactive.

With `CCCCCC(=O)O`, the result in [1], in [2], in [3], in [4], in experiment [5] and in experiment [6] was inactive. The outcome in experiment [9], in [7] and in experiment [8] was inactive.

Take `OC[C@@H](O)[C@@H](O)[C@H](O)[C@H](O)CO`: the outcome in [1], in [2], in experiment [3], in experiment [4], in [5] and in experiment [6] was inactive. The outcome in experiment [7] and in [8] was inactive.

In the case of `CCCCN(CCCC)CCCC`, the result in experiment [1], in [2], in [3], in experiment [4], in [5] and in experiment [6] was inactive. Moreover, the result in experiment [9], in [7] and in [8] was inactive.

`O=C(O)CCCCC(=O)O`: the outcome in experiment [1], in experiment [2], in experiment [3], in experiment [4], in experiment [5] and in [6] was inactive. In addition, the outcome in [7] and in [8] was inactive.

Take `CCCCCCC(=O)OCC`: the outcome in experiment [1], in experiment [2], in experiment [3], in experiment [4], in [5] and in experiment [6] was inactive. Also, the outcome in experiment [7] and in experiment [8] was inactive.

With `CN1CCN(Cc2cc(-c3ccc4[nH]c(=O)oc4c3)co2)[C@@H](c2ccc(F)cc2)C1`, the outcome in [1], in [2], in [3], in experiment [4], in experiment [5] and in [6] was inactive. Moreover, the AC50 in experiment [7] was 17.6 µM (active); in experiment [8] it was 8.77 µM (active).

As to `Nc1ccc(S(=O)(=O)c2ccc(N)cc2)cc1`, the outcome in experiment [1], in experiment [2], in experiment [3], in experiment [4], in experiment [5] and in experiment [6] was inactive. Besides, the result in experiment [7] and in experiment [8] was inactive.

Take `CC1=C(/C=C/C(C)=C/C=C/C(C)=C/CO)C(C)(C)CCC1`: the AC50 in [1] is 12.2 µM (active); in [6], 27.8 µM (active); in experiment [7] it was 12.4 µM (active); in experiment [8] it was 24.2 µM (active). The outcome in experiment [2], in experiment [3], in experiment [4] and in [5] was inactive.

Regarding `Cc1ccccc1Cl`, the outcome in experiment [1], in [2], in [3], in [4], in experiment [5] and in [6] was inactive. Further, the outcome in experiment [9], in experiment [7] and in experiment [8] was inactive.

As to `NC(=O)Cn1c(=O)cc(CCN2CCN(c3nccc4sccc34)CC2)c2ccc(F)cc21`, the outcome in experiment [1], in experiment [2], in [3], in [4], in experiment [5] and in experiment [6] was inactive. Besides, the result in experiment [9], in experiment [7] and in experiment [8] was inactive.

For `Cc1nc(C)nc(N2C[C@@H](C)N(c3ccnc([C@@H](C)O)n3)[C@@H](C)C2)n1`, the result in experiment [1], in [2], in experiment [3], in experiment [4], in experiment [5] and in experiment [6] was inactive. Moreover, the result in experiment [9], in [7] and in [8] was inactive.

Consider `CC1(C)CC(N=C=O)CC(C)(CN=C=O)C1` (stereo unspecified), for which the result in [1], in experiment [2], in [3], in experiment [4], in experiment [5] and in experiment [6] was inactive. Moreover, the outcome in experiment [7] and in [8] was inactive.
